# In PubChem BioAssay AID1645838 (ICCB-Longwood Screening Facility, Harvard Medical School, 2021):
# Where “and” joins values, the source holds several entries; their conditions need not be identical. Equal entries are not always repeated. About 100 (5%) of roughly 2,000 compounds were called active. Cut-off read from the data, not from the text of the source: active = z-score above about 2; inactive = the rest. Shown is part of a subset that was picked to be rich in actives. Where a structure was tested more than once in an assay, its records may differ in their call.
# Test: modulators of mitochondrial supercomplex assembly, cell-based, luminescence, Hoechst nuclei count (AID 1645838);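 note: control cybrid cells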;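 for z-score: higher means more mitochondrial supercomplex formation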
# Details: Cells, luminescence/Hoechst cell count ratio, supercomplex reporter; for z-score: stronger effect = higher value; for cell count: measured here: cell number, Hoechst nuclei count
# [1] = library stock concentration (final well concentration not given) 80 uM
# [2] = library stock concentration (final well concentration not given) 400 uM
# [3] = library stock concentration (final well concentration not given) 2 mM
# [4] = library stock concentration (final well concentration not given) 10 mM
# [5] = library stock concentration (final well concentration not given) 46 uM
# [6] = library stock concentration (final well concentration not given) 278 uM
# [7] = library stock concentration (final well concentration not given) 1.67 mM
smiles,measurement,setting,value
CCCCCCNC(=O)Nc1ccc(S(=O)(=O)Nc2ccc(CCNCC(O)COc3ccc(O)cc3)cc2)cc1 (stereo unspecified),z-score,[1],-0.212 (inactive)
same,z-score,[2],0.0631 (inactive)
same,z-score,[3],-0.344 (inactive)
same,z-score,[4],0.114 (inactive)
same,cell count,[1],5240
same,cell count,[2],4980
same,cell count,[3],5190
same,cell count,[4],4950
N#Cc1cccc(C#N)c1-c1nc2c3ccccc3c3cc(Cl)ccc3c2[nH]1,z-score,[5],-0.238 (inactive)
same,z-score,[6],-0.156 (inactive)
same,z-score,[7],-0.196 (inactive)
same,z-score,[4],0.519 (inactive)
same,cell count,[5],6980
same,cell count,[6],6500
same,cell count,[7],7350
same,cell count,[4],6120
COc1ccccc1Oc1ccc(N(Cc2cccnc2)S(=O)(=O)CC(F)(F)F)cc1,z-score,[5],0.268 (inactive)
same,z-score,[6],-0.0606 (inactive)
same,z-score,[7],2 (active)
same,z-score,[4],0.543 (inactive)
same,cell count,[5],6460
same,cell count,[6],6750
same,cell count,[7],6250
same,cell count,[4],5860
CCOc1ccc(-n2c(C(C)N(Cc3cccnc3)C(=O)Cc3ccc(OC(F)(F)F)cc3)nc3ncccc3c2=O)cc1 (stereo unspecified),z-score,[1],0.00539 (inactive)
same,z-score,[2],0.51 (inactive)
same,z-score,[3],-0.332 (inactive)
same,z-score,[4],-0.306 (inactive)
same,cell count,[1],4950
same,cell count,[2],4820
same,cell count,[3],4910
same,cell count,[4],4660
CCOc1ccc(-n2c(C(C)N(Cc3cccnc3)C(=O)Cc3ccc(F)c(C(F)(F)F)c3)nc3ncccc3c2=O)cc1 (stereo unspecified),z-score,[1],-0.219 (inactive)
same,z-score,[2],-0.0969 (inactive)
same,z-score,[3],0.0541 (inactive)
same,z-score,[4],-0.0286 (inactive)
same,cell count,[1],5590
same,cell count,[2],5490
same,cell count,[3],5970
same,cell count,[4],4780
CCCCCCCCCCCCCCCCC/C=C/C(=O)O,z-score,,0.212 (inactive)
same,cell count,,4980
Cc1nc(Nc2ncc(C(=O)Nc3c(C)cccc3Cl)s2)cc(N2CCN(CCO)CC2)n1,outcome,library stock 10 mM,inactive; censored for cell count
same,z-score,[5],-0.0819 (inactive)
same,z-score,[1],3.96 (active)
same,z-score,[6],0.412 (inactive)
same,z-score,[2],5.15 (active)
same,z-score,[7],3.64 (active)
same,z-score,[3],6.64 (active)
same,z-score,[4],3.97 (active)
same,cell count,[5],4850
same,cell count,[1],2250
same,cell count,[6],4290
same,cell count,[2],1990
same,cell count,[7],2120
same,cell count,[3],1770
same,cell count,[4],1700
CCCCC[C@@H](O)/C=C/[C@H]1[C@H](C/C=C\CCCC(=O)O)C(=O)C[C@@H]1O,z-score,,-0.0856 (inactive)
same,cell count,,5040
CCC(=O)NCC1CC1c1cccc2c1CCO2 (stereo unspecified),z-score,[5],0.0958 (inactive)
same,z-score,[6],0.113 (inactive)
same,z-score,[7],-0.0496 (inactive)
same,z-score,[4],-0.0795 (inactive)
same,cell count,[5],6660
same,cell count,[6],6440
same,cell count,[7],7030
same,cell count,[4],7060
O=c1cc(N2CCOCC2)oc2c(-c3cccc4c3sc3ccccc34)cccc12,z-score,[1],-0.493 (inactive) and 0.0213 (inactive)
same,z-score,[2],-0.14 (inactive) and 0.291 (inactive)
same,z-score,[3],1.89 (inactive) and 3.23 (active)
same,z-score,[4],0.374 (inactive) and 11.4 (active)
same,cell count,[1],4940 and 6230
same,cell count,[2],4400 and 5530
same,cell count,[3],3070 and 3850
same,cell count,[4],4020 and 1970
O=c1cc(N2CCOCC2)oc2c(-c3ccccc3)cccc12,z-score,,0.00801 (inactive)
same,cell count,,5270
O=c1cc(N2CCOCC2)oc2c1ccc1ccccc12,z-score,[5],-0.263 (inactive)
same,z-score,[6],0.075 (inactive)
same,z-score,[7],0.0237 (inactive)
same,z-score,[4],-0.121 (inactive)
same,cell count,[5],6320
same,cell count,[6],6310
same,cell count,[7],6270
same,cell count,[4],6380
C[C@@H](O)CCC[C@@H](O)/C=C/[C@@H]1[C@@H](CCCCCCC(=O)O)[C@@H](O)C[C@H]1O,z-score,,-0.0165 (inactive)
same,cell count,,5060
NC(=O)c1ccc2nc(-c3ccc(Oc4ccc(Cl)cc4)cc3)[nH]c2c1,z-score,[1],0.235 (inactive)
same,z-score,[2],0.636 (inactive)
same,z-score,[3],0.25 (inactive)
same,z-score,[4],2.04 (active)
same,cell count,[1],4680
same,cell count,[2],4440
same,cell count,[3],4560
same,cell count,[4],3840
NC(=O)c1ccc(-c2nc(-c3ccc4c(c3)OCO4)c(-c3ccccn3)[nH]2)cc1,z-score,,-0.0341 (inactive)
same,cell count,,5380
NC(=O)c1ccc(-c2nc(-c3ccc4c(c3)OCCO4)c(-c3ccccn3)[nH]2)cc1,z-score,,0.107 (inactive)
same,cell count,,5540
CCCCCCCCCCCSCC(=O)O,z-score,,-0.636 (inactive)
same,cell count,,5540
CCCCCC(=O)/C=C/C=O,z-score,,3.38 (active)
same,cell count,,4570
CCCCCCCCCCCCCCCC(=O)NC(C)C,z-score,,-0.641 (inactive)
same,cell count,,5670
CCCCCC(O)/C=C/C=O (stereo unspecified),z-score,,-0.635 (inactive)
same,cell count,,5350
CCCCCC/C=C\CCCCCCCC(=O)OCC,z-score,,-0.872 (inactive)
same,cell count,,5340
Cc1ccc(C)c(-n2sc3cc(F)ccc3c2=O)c1,z-score,[5],-0.174 (inactive)
same,z-score,[6],-0.302 (inactive)
same,z-score,[7],-1.02 (inactive)
same,z-score,[4],1.44 (inactive)
same,cell count,[5],7370
same,cell count,[6],6230
same,cell count,[7],7150
same,cell count,[4],2660
CS(=O)(=O)N1CCc2c(-c3cnc(N)nc3)nc(N3CCOCC3)nc21,outcome,library stock 10 mM,inactive; censored for cell count
same,z-score,[1],-0.156 (inactive)
same,z-score,[2],0.294 (inactive)
same,z-score,[3],1.97 (active)
same,cell count,[1],5660
same,cell count,[2],4440
same,cell count,[3],2590
CC1=C(C(=O)Nc2ccccc2C)C(c2cccc([N+](=O)[O-])c2)C2=C(CCCC2=O)N1 (stereo unspecified),z-score,[1],0.502 (inactive)
same,z-score,[2],0.355 (inactive)
same,z-score,[3],-0.0592 (inactive)
same,z-score,[4],0.0886 (inactive)
same,cell count,[1],4870
same,cell count,[2],4830
same,cell count,[3],4490
same,cell count,[4],4680
CCCCCCCCCCCCCCCCC/C=C\C(=O)O,z-score,,0.0429 (inactive)
same,cell count,,4620
CCCCCCCC/C=C\CCCCCCCC(=O)NCC,z-score,,0.358 (inactive)
same,cell count,,5660
CCCCCCCC(=O)OC[C@H](CO)OC(=O)CCCCCCC,z-score,,-0.0675 (inactive)
same,cell count,,5320
CCCCCc1ccc(C=CC(=O)Nc2ccccc2C(=O)O)cc1,z-score,[5],0.0102 (inactive)
same,z-score,[6],-0.157 (inactive)
same,z-score,[7],-0.383 (inactive)
same,z-score,[4],-0.45 (inactive)
same,cell count,[5],6840
same,cell count,[6],6660
same,cell count,[7],6860
same,cell count,[4],6620
CCCCN(Cc1ccc(C(=O)NO)cc1)C(=O)Nc1ccccc1,z-score,[1],-0.413 (inactive)
same,z-score,[2],-0.344 (inactive)
same,z-score,[3],0.545 (inactive)
same,z-score,[4],1.99 (active)
same,cell count,[1],5840
same,cell count,[2],5790
same,cell count,[3],4990
same,cell count,[4],3280
CC(C)[C@H](C(=O)Nc1ccc(C(=O)NO)cc1)c1ccccc1,outcome,,inactive; censored for cell count
CC(C)(C)CCN1C[C@@H]2C(CNC(=O)c3cc(Cl)cc(Cl)c3)[C@@H]2C1 (stereo partly specified),z-score,[1],0.249 (inactive)
same,z-score,[2],-0.0169 (inactive)
same,z-score,[3],-0.303 (inactive)
same,z-score,[4],-0.298 (inactive)
same,cell count,[1],4670
same,cell count,[2],5180
same,cell count,[3],5270
same,cell count,[4],4390
CCCCC[C@H](O)/C=C/[C@@H]1[C@H]2CC(CCCCC(=O)O)O[C@H]2C[C@H]1O (stereo partly specified),z-score,,-0.784 (inactive)
same,cell count,,6080
O=C(NC(=O)c1c(F)cccc1Cl)NC1c2ccccc2-c2ccccc21,z-score,[5],-0.18 (inactive)
same,z-score,[6],-0.113 (inactive)
same,z-score,[7],-0.216 (inactive)
same,z-score,[4],-0.278 (inactive)
same,cell count,[5],6490
same,cell count,[6],6240
same,cell count,[7],6190
same,cell count,[4],5520
CC(C=CC1=C(C)CCCC1(C)C)=CC=CC(C)=CC(=O)O,z-score,[5],-0.113 (inactive)
same,z-score,[6],-0.063 (inactive)
same,z-score,[7],-0.22 (inactive)
same,z-score,[4],0.0473 (inactive)
same,cell count,[5],5180
same,cell count,[6],5150
same,cell count,[7],5430
same,cell count,[4],4870
O=C1NC(=O)/C(=C/c2ccc3c(c2)OC(F)(F)O3)S1,z-score,,0.349 (inactive)
same,cell count,,4670
O=C1NC(=O)C(=Cc2ccc3nccnc3c2)S1,z-score,[1],-0.0169 (inactive) and -0.181 (inactive)
same,z-score,[2],0.573 (inactive) and -0.161 (inactive)
same,z-score,[3],1.47 (inactive) and -0.299 (inactive)
same,z-score,[4],2.46 (active) and -0.465 (inactive)
same,cell count,[1],4280 and 5470
same,cell count,[2],4140 and 5420
same,cell count,[3],3800 and 5820
same,cell count,[4],2300 and 3900
O=C1NC(=O)/C(=C/c2ccc3nccnc3c2)S1,z-score,,0.662 (inactive)
same,cell count,,4050
CCCCCCCCCCCCCCCC(=O)O,z-score,,-0.762 (inactive)
same,cell count,,5780
CCCCCCCCCCC(=O)O,z-score,[5],-0.0477 (inactive)
same,z-score,[6],0.267 (inactive)
same,z-score,[7],-0.0647 (inactive)
same,z-score,[4],0.212 (inactive)
same,cell count,[5],6640
same,cell count,[6],6810
same,cell count,[7],6810
same,cell count,[4],6380
CC(C)(CCCCCCCCCCC(C)(C)CC(=O)O)CC(=O)O,z-score,,2.9 (active)
same,cell count,,5040
COC1C(N(C)C(=O)c2ccccc2)C[C@@H]2O[C@]1(C)n1c3ccccc3c3c4c(c5c6ccccc6n2c5c31)C(=O)NC4 (stereo partly specified),outcome,library stock 2 mM,inactive; censored for cell count
same,outcome,library stock 10 mM,inactive; censored for cell count
same,z-score,[1],0.298 (inactive)
same,z-score,[2],1.12 (inactive)
same,cell count,[1],5280
same,cell count,[2],4120
CCOC(=O)c1c(Cc2cccc(Cl)c2)[nH]c2c1cc(O)c1ccccc12,z-score,,0.267 (inactive)
same,cell count,,5070
CCCCC(C)(O)C/C=C/[C@H]1[C@H](O)CC(=O)[C@H]1CCCCCCC(=O)OC (stereo partly specified),z-score,,-0.356 (inactive)
same,cell count,,5650
CC(C)NCC(O)c1ccc(O)c(O)c1 (stereo unspecified),z-score,[5],0.406 (inactive)
same,z-score,[6],0.956 (inactive)
same,z-score,[7],0.578 (inactive)
same,z-score,[4],1.22 (inactive)
same,cell count,[5],6420
same,cell count,[6],6030
same,cell count,[7],6690
same,cell count,[4],6300
OCc1cc(C(O)CNCCCCCCOCCCCc2ccccc2)ccc1O (stereo unspecified),z-score,[1],1.97 (active)
same,z-score,[2],1.87 (inactive)
same,z-score,[3],1.36 (inactive)
same,z-score,[4],1.79 (inactive)
same,cell count,[1],4600
same,cell count,[2],4730
same,cell count,[3],4660
same,cell count,[4],3230
NC(=O)c1cccc(-c2cccc(OC(=O)NCCCCCCc3ccccc3)c2)c1,z-score,,0.191 (inactive)
same,cell count,,4760
COc1cc(C2c3cc4c(cc3C(O)[C@H]3COC(=O)[C@@H]23)OCO4)cc(OC)c1OC (stereo partly specified),outcome,library stock 2 mM,inactive; censored for cell count
same,outcome,library stock 10 mM,inactive; censored for cell count
same,z-score,[1],-0.602 (inactive)
same,z-score,[2],-0.324 (inactive)
same,cell count,[1],5600
same,cell count,[2],3990
O=C(O)CCC/C=C\C[C@@H]1[C@@H](/C=C/C(=O)CCc2ccccc2)[C@H](O)C[C@@H]1O,z-score,,0.328 (inactive)
same,cell count,,4980
CCCCC[C@H](O)/C=C/[C@H]1C=CC(=O)[C@@H]1C/C=C\CCCC(=O)O,z-score,,0.972 (inactive)
same,cell count,,5050
Oc1ccc(C=NN(Cc2ccccc2)Cc2ccccc2)cc1,z-score,[1],0.58 (inactive)
same,z-score,[2],0.621 (inactive)
same,z-score,[3],0.515 (inactive)
same,z-score,[4],1.23 (inactive)
same,cell count,[1],4430
same,cell count,[2],4410
same,cell count,[3],3940
same,cell count,[4],3600
